Data taken from PubChem BioAssay.
Values without a mark were called inactive. The rule behind the calls is not given here.

Each compound was assayed against Pantothenate synthetase (Mycobacterium tuberculosis (strain ATCC 25618 / H37Rv)) (UniProt P9WIL5) (assay: Recombinant Mtb pantothenate synthetase (PanC) inhibitors, coupled enzyme, confirmatory (AID 375;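 note: 0% = full reaction with vehicle and 100% = no enzyme background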)). Settings: coupled enzyme assay; at 10 µM, hits give high values.
Sequence of Pantothenate synthetase (Mycobacterium tuberculosis (strain ATCC 25618 / H37Rv)) (P9WIL5 whole entry, looked up): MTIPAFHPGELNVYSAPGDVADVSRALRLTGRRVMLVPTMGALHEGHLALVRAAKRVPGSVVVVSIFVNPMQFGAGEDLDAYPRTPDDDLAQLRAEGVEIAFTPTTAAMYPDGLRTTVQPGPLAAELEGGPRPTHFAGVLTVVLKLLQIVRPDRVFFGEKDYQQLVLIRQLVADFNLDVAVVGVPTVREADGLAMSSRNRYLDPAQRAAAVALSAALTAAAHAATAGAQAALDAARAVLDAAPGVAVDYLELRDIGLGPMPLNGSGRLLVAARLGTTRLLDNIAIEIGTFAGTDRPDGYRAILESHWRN

| SMILES | inhibition |
| --- | --- |
| CCC(=O)Oc1ccc(/C(CC)=C(\CC)c2ccc(OC(=O)CC)cc2)cc1 | 0% |
| COc1ccccc1CC(=O)Nc1ccc(OC)c(OC)c1 | 3% |
| Cc1nc2ccccc2c(=O)n1NC(=O)c1ccc(F)cc1Cl | 5% |
| CCC(=O)N/C(N)=N/c1nc(C)c2cc(OC)ccc2n1 | 0% |
| COc1cccc(CN2CCN(C(=O)c3ccco3)CC2)c1OC | 3% |
| Cc1cnc(C(=O)Nc2ccc(N3CCN(C(=O)OC(C)(C)C)CC3)cc2)cn1 | 0% |
| COc1ccc(S(=O)(=O)N2CCCC2C(=O)Nc2ccc(O)cc2)cc1 (stereo not given) | 0% |
| CCN1CCN(c2ncc(C(=O)N3CCN(c4ccccc4OC)CC3)c3ccccc23)CC1 | 3% |
| CCOC(=O)c1ccc(N=c2sc(C(=O)OC)cc(=O)n2Cc2ccco2)cc1 | 0% |
| CCCC1CC(C)(C(=O)Cn2[nH]c(=O)ccc2=O)OC1=O (stereo not given) | 10% |
| O=C1c2ccccc2C(=O)N1CCC(=O)N1CCc2ccccc21 | 0% |
| O=C(O)CN1C(=O)C2(OCCCO2)c2ccccc21 | 0% |
| Cc1cc(=O)n2nc(N3CCCC(C(=O)N4CCc5ccccc54)C3)sc2n1 (stereo not given) | 4% |
| N#Cc1c(NC(=O)COC(=O)C2CC3C=CC2C3)oc(-c2ccccc2)c1-c1ccccc1 (stereo not given) | 1% |
| COC(=O)c1ccc(NC2(C#N)C(=O)Nc3ccccc32)cc1 (stereo not given) | 0% |
| Cn1nnnc1SCC(=O)NCc1ccco1 | 5% |
| COc1ccc(OC(C)C(=O)N2CCN(c3ccccn3)CC2)cc1 (stereo not given) | 7% |
| O=C1c2ccccc2C(=O)N1C/C=C/CN1C(=O)c2ccccc2C1=O | 0% |
| Cc1ccc(C(C)C)c(OCCCN2CC(C)OC(C)C2)c1 (stereo not given) | 0% |
| COc1cccc(NC(=O)c2ccccc2NS(C)(=O)=O)c1 | 0% |

| SMILES | inhibition |
| --- | --- |
| COc1cccc(NC(=O)CN2CCN(c3ccccc3F)CC2)c1 | 4% |
| CCOc1nc(-c2ccccc2)ccc1-c1noc(-c2cccnc2)n1 | 0% |
| Cc1nc2cccc(C(=O)NC3CCCCC3)c2o1 | 0% |
| O=C(CCC(=O)OCC(=O)c1ccccc1)NC1CCCCC1 | 2% |
| COc1cc(NC(=O)NC(C)(C(F)(F)F)C(F)(F)F)cc(OC)c1OC | 0% |
| CCNc1nc(N2CCCCC2)nc(-n2nnc(C(=O)OCC)c2C)n1 | 2% |
| O=C(NC1CCCC1)C(NS(=O)(=O)c1cccc2nsnc12)c1ccccc1 (stereo not given) | 7% |
| Nc1ccc(S(=O)(=O)c2cccc(N)c2)cc1 | 8% |
| Cc1ccc(S(=O)(=O)N(CCO)c2cc3c(s2)CCCC3)cc1 | 0% |
| C=CCSc1nc2c(c(=O)[nH]c(=O)n2C)n1CC | 2% |
| O=C(C1CCCO1)N1CCN(C(c2ccccc2)c2ccccc2)CC1 (stereo not given) | 0% |
| Cc1c(C(=O)NCCC2=CCCCC2)oc2ccc(S(=O)(=O)N3CCC4(CC3)OCCO4)cc12 | 0% |
| Cc1cc(O)c(C(C)C)cc1N=C1CSC(=O)N1 | 0% |
| COc1cccc(N(C(=O)c2ccco2)C(C(=O)NC2CCCC2)c2ccc(N(C)C)cc2)c1 (stereo not given) | 0% |
| CCC(C)C(=O)Nc1nc2c(s1)C(=O)CC(C)(C)C2 (stereo not given) | 10% |
| CCCN(CCC)CCNC(=O)c1cc2c(=O)n(C)c3ccccc3c2n1C | 0% |
| CN(C)CCOc1ccccc1Cc1ccccc1 | 0% |
| CCc1ccccc1N1C(=O)C2CC(C)=C(C)CC2C1=O (stereo not given) | 0% |
| COc1ccc(N(CC(=O)N2CCN(Cc3ccc4c(c3)OCO4)CC2)S(C)(=O)=O)cc1OC | 5% |
| Cc1csc(NC(=O)c2sc3nc(-c4cccs4)ccc3c2N)n1 | 5% |
